BAZ2B inh = qHTS Assay for Inhibitors of BAZ2B; Bromodomain adjacent to zinc finger domain protein 2B (Homo sapiens), Q9UIF8; AlphaScreen BAZ2B-H3K14Ac peptide displacement; Potency, µM (series often up to 114 µM), without a hit: at the highest dose activity change, negative = inhibition, most hits filed as inhibitors; actives 4.4% (n = 360,000); further: on the % scale 0 is the no-effect control and ±100 the full control effect; nearly all actives have a fitted effect of over 60% in size
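In this displacement format the biotinylated H3(5-23) peptide acetylated at Lys14 serves as ligand at 50 nM, with BAZ2B at 50 nM in PBS pH 7.4 containing 0.01% Tween-20. Donor and acceptor beads are 10 ug/mL final.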
HP1b binding inh = HTS for Inhibitors of HP1-beta Chromodomain Interactions with Methylated Histone Tails; Chromobox protein homolog 1 (Homo sapiens), P83916; AlphaScreen HP1-beta / biotin-H3K9me3 peptide binding; Potency, µM (titrated, usually from 114 µM), without a hit: at the highest dose activity change, negative = inhibition, most hits filed as inhibitors; actives 0.56% (n = 390,000); further: nearly all actives have a fitted effect of over 70% in size
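Compound inhibition of the preformed complex between 50 nM HP1-beta and 50 nM biotinylated H3K9me3 peptide was read by AlphaScreen. Buffer was PBS pH 7.4 with 0.01% Tween-20. Incubations ran 30 min at room temperature, with 10 ug/mL donor/acceptor beads.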
Sfp inh = qHTS Assay for Inhibitors of Bacillus subtilis Sfp phosphopantetheinyl transferase (PPTase); 4'-phosphopantetheinyl transferase ffp (Bacillus subtilis), Q9F4F7; Biochemical Sfp PPTase activity, qHTS; Potency, µM, inactives show largest response in the series, negative = inhibition, actives largely listed as inhibitors; actives 3.5% (n = 310,000);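 further: the enzyme is Sfp with the accession as filed and its product quenches rhodamine fluorescence; 0% = enzyme reaction without inhibitor and -100% = no enzyme wells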
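Step 1, compound plus 15 nM Sfp-PPTase, 15 min, room temperature. Step 2, add rhodamine-CoA (5 uM) and BHQ-2-YbbR (12.5 uM). Step 3, read 525/598 nm fluorescence at 0 and 30 min.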
G9a block = qHTS Assay for Inhibitors of Histone Lysine Methyltransferase G9a. Potency, µM (highest dose often 102 µM), inactives show top-dose activity, negative = inhibition, usual class: inhibitors. actives 8.8% (n = 350,000). G9a H3K9 monomethylation, AlphaScreen, 2 h. Histone-lysine N-methyltransferase EHMT2 (Homo sapiens), Q96KQ7. AID 504332, 2011; further: on the % scale 0 is the no-effect control and ±100 the full control effect; nearly all actives have a fitted effect of over 75% in size
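Chemiluminescent proximity detection of H3K9 monomethylation, read after 10 min bead incubation in the dark. Reaction: 20 nM G9a, 500 nM biotin-H3K9 peptide, 20 uM SAM cofactor, 2 h, room temperature, following 15 min enzyme-compound preincubation.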
L3MBTL1 inh = qHTS Assay for the Inhibitors of L3MBTL1. actives 0.66% (n = 230,000). AlphaScreen L3MBTL1–H3K9me1 peptide binding. Potency, µM (doses to about 57.1 µM), for the others: at the top dose activity, negative = inhibition, usual class: inhibitors. AID 485360, 2010; further: on the % scale 0 is the no-effect control and ±100 the full control effect; nearly all actives have a fitted effect of over 60% in size
Target sequence (Q9Y468 whole entry, looked up): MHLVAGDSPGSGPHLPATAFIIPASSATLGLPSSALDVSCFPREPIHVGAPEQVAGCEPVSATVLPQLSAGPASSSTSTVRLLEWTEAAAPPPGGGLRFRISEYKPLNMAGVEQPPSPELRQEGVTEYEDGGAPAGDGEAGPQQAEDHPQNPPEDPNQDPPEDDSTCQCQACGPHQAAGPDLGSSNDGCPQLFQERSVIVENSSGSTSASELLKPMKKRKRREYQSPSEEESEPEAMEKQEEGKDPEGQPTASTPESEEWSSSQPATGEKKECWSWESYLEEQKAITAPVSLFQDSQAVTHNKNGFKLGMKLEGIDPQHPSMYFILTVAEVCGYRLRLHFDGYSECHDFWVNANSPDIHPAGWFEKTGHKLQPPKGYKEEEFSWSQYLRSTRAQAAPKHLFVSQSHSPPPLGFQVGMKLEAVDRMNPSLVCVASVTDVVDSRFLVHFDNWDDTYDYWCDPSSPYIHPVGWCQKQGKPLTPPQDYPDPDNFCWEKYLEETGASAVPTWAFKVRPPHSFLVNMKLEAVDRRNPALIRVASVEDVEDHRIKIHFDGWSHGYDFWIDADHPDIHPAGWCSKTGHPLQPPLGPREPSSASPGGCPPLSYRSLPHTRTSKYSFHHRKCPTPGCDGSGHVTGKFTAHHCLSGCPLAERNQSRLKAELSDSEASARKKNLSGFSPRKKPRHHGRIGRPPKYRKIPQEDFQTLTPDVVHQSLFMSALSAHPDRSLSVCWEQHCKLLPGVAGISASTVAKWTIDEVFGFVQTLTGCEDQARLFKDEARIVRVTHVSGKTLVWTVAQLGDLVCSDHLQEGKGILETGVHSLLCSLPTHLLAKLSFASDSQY
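AlphaScreen assay: L3MBTL1 (50 nM final) was preincubated 30 min at room temperature with biotinylated H3(1-15)K9me1 peptide (75 nM final), then 30 min with library compounds; streptavidin donor and nickel chelate acceptor beads (10 ug/mL final) added, 30 min dark.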
JMJD2A Tudor = qHTS Assay for Inhibitors of JMJD2A-Tudor Domain. Lysine-specific demethylase 4A (Homo sapiens), O75164. AlphaScreen JMJD2A-Tudor / H3K4me3 peptide binding. Potency, µM (series often up to 114 µM), without a hit: top-dose activity change, negative = inhibition, actives largely listed as inhibitors. actives 4.4% (n = 390,000); further: on the % scale 0 is the no-effect control and ±100 the full control effect; nearly all actives have a fitted effect of over 50% in size
The depositor's hits bear a star; ? = inconclusive; nt = no result shown; ! = repeats disagree; [ ] = another dose, or the depositor's remark. Hits are enriched below; roughly 12% of the tested compounds scored in any of these assays. The call rests on the fitted dose curve; in most records, active means well fitted curve in the direction sought with a large enough effect; inconclusive means small, poorly fitted or top-dose-only effect, or another doubt; inactive means no such curve, though single readings can be large; an effect the other way counts as inactive or inconclusive. Potency means the concentration at half of the fitted maximal effect.

SMILES | BAZ2B inh | HP1b binding inh | Sfp inh | G9a block | L3MBTL1 inh | JMJD2A Tudor
COc1ccc(-c2nc3ccccc3c(=O)n2-c2ccc(OC)cc2)cc1 | -5.2% | 27.7% | -0.6% | -2.9%[0.501 µM] | -0.7% | -12.0%
O=C(Cc1ccccc1)OCC(=O)N1CCN(S(=O)(=O)c2ccc(Cl)cc2)CC1 | -3.8% | 6.6% | nt | 31.0%[59 µM] | 2.0% | -16.0%
C=CCn1cc(C=C2C(=O)N(C)C(=O)N(C)C2=O)c2ccccc21 | 5.1% | 43.2% | -5.0% | -3.2% | nt | -11.2%
CCC(C)n1c(=O)[nH]c(C)c(Br)c1=O (stereo not drawn) | nt | nt | 11.7% | nt | nt | nt
COc1ccc(NC2=NC(C)(C)CS2)cc1 | -11.0% | -4.4% | 56.2µM* | ? | 2.5% | -6.2%
CN1C(=O)NC(=O)/C(=C\c2ccc([N+](=O)[O-])o2)C1=O | 35.5µM* | 25.1µM* | 39.8µM* | 12.6µM* | 10µM* | 15.8µM*
CCCCn1c(O)c(C=Nc2c(C)n(C)n(-c3ccccc3)c2=O)c(=O)[nH]c1=O | -1.4% | 26.2% | 6.9% | 56.2µM* | 2.5% | -1.9%
CC[C@@]1(O)C(=O)OCc2c1cc1n(c2=O)-c2cc3ccccc3nc2C1 | nt | nt | 1.0% | 22.8%[59 µM] | nt | nt
Nc1nc2c(s1)CCCCCCCCCC2 | -27.4% | ? | 4.8% | 44.7µM* | -17.9% | ?
COC(=O)COc1ccc(/C=C2\C(=O)NC(=S)N(c3ccc(C)cc3)C2=O)cc1OC | -30.5% | 16.8% | 39.8µM* | 11.2µM* | nt | ?
COCCCNC(=O)c1c(NC(=O)c2ccccc2Cl)n(Cc2ccccc2)c2nc3ccccc3nc12 | 11.4% | 23.0% | 15.6% | -46.1% | 23.8% | -1.5%
CC1(C)NCCN2C(=O)CSC21 (stereo not drawn) | -21.6% | 53.2% | 22.9% | 79.4µM* | nt | -9.0%
Cc1ccc(C(=O)Nc2ccc(S(=O)(=O)N3CCC(c4nc5ccccc5s4)CC3)cc2)cc1 | ? | 34.4% | nt | -28.4%[59 µM] | nt | -12.9%
Cc1cc(C)c(N=Cc2c(O)[nH]c(=O)[nH]c2=O)c(C)c1 | 4.6% | 51.0% | 0.9% | 6.1% | -3.3% | -5.5%
O=[N+]([O-])c1ccc2c(c1)C(c1ccccc1)=NCCN2 | -6.1% | 21.5% | 2.7% | ? | nt | -19.2%
O=C1NC(=O)N(c2ccc3c(c2)OCO3)C(=O)/C1=C/c1cccs1 | -15.8% | 19.2% | 11.2µM* | 11.2µM* | nt | -35.0%
Cc1ccc(C)c(CN2C(=O)c3ccccc3S(=O)(=O)c3ccc(C(=O)N4CCCCCC4)cc32)c1 | ? | 14.4% | nt | -10.3%[59 µM] | nt | -23.9%
O=C1NC(=O)C(=Cc2cccc(OCCOc3ccccc3)c2)C(=O)N1 | 15.2% | -5.1% | 44.7µM* | 35.5µM* | nt | ?
CCOc1cc2c(cc1OCC)-n1cccc1C(c1ccc(OC)c(OC)c1)NC2 (stereo not drawn) | ? | 1.7% | -0.8% | -47.4% | nt | ?
COC(=O)c1cn(S(=O)(=O)c2ccccc2)c2ccccc12 | 18.7% | 56.3% | ? | ? | nt | 40.6%
CCCCC1C(=O)NC(=S)N(C)C1=O (stereo not drawn) | nt | -1.5% | nt | nt | nt | 79.4µM*
N[C@H](Cn1ccc(=O)c(O)c1)C(=O)O | nt | nt | -3.5% | 18.2%[21.5 µM] | nt | nt
NC(=S)/N=C/c1c(O)[nH]c(=O)[nH]c1=O | -12.2% | 12.4% | -18.2% | 79.4µM* | 1.7% | -25.9%
CCCCn1c(O)c(/C=N/N2CCCCC2c2cccnc2)c(=O)[nH]c1=S (stereo not drawn) | -6.5% | 30.3% | -13.4% | 8.91µM* | -11.7% | -8.3%
Cc1cc(/C=C2\C(=O)NC(=O)N(c3ccccc3F)C2=O)c(C)n1-c1cc(C(=O)O)cc(C(=O)O)c1 | 28.2µM* | 12.6µM* | -18.2% | 10µM* | nt | 11.2µM*
SMILES | BAZ2B inh | HP1b binding inh | Sfp inh | G9a block | L3MBTL1 inh | JMJD2A Tudor
[O]=[Sb]([OH])([OH])[c]1ccccc1 | nt | 3.8% | nt | nt | nt | -30.5%
C[C@@H]1C[C@H](C)C[C@H](C)[C@@H](O)CC(=O)O[C@H]([C@H]2CCC[C@H]2C(=O)O)C/C=C/C=C(/C#N)[C@H](O)[C@@H](C)C1 | nt | nt | 4.9% | nt | nt | nt
CC1O[C@@H](OC2CC[C@@]3(C=O)C4CC[C@]5(C)C(C6=CC(=O)OC6)CC[C@@]5(O)C4CC[C@]3(O)C2)C(O)C(O)C1O (stereo partly drawn) | nt | nt | 3.2% | -30.3%[2.33 µM] | nt | nt
COc1ccc(/C=C/C(=O)NC(=S)N2C[C@H]3C[C@H](C2)c2cccc(=O)n2C3)cc1OC | -31.0% | 21.8% | -18.3% | 35.5µM* | -3.6% | -20.4%
O=C1NC(=S)N(c2ccccc2F)C(=O)/C1=C\c1cccs1 | 50.1µM* | -12.2% | 11.2µM* | 1.26µM* | 2.4% | 50.1µM*
CCOC(=O)C1(CCc2ccccc2)CCN(Cc2ccc(NC(C)=O)cc2)CC1 | -2.3% | 21.0% | 2.6% | -10.7% | 3.1% | -15.3%
Cc1ccc(-n2nc3c(=O)n(CC(=O)Nc4ccccc4F)nc(C)c3c2C)c(C)c1 | -1.6% | 40.4% | nt | -5.1%[59 µM] | nt | -15.1%
O=c1[nH]c(=O)n(CCC2=CCCCC2)c(O)c1C=NC1CCN(Cc2ccccc2)CC1 | 0.1% | 23.4% | 2.4% | 17.8% | -8.8% | -6.7%
COc1ccc2nc(NC(=O)CCNS(=O)(=O)c3ccc4c(c3)oc(=O)n4C)sc2c1 | ? | 19.1% | -0.6% | 12.3%[12.7 µM] | -5.7% | -6.9%
CCC(C)C(=O)OC1C(O)C2C(CN3CC(C)CCC3[C@]2(C)O)C2C[C@]34O[C@@]5(O)C(OC(=O)C(C)(O)C(C)O)CCC3(C)C5C(OC(C)=O)C(OC(C)=O)C4[C@@]21O (stereo partly drawn) | nt | nt | -3.2% | 5.1%[2.33 µM] | nt | nt
COc1ccc(N2C(=O)/C(=C/c3ccc(OC)c(OC)c3)C(=O)NC2=S)cc1 | -29.9% | ? | -94.0% | nt | 5.0% | 56.2µM*
O=C(N/N=C/C1C(=O)NC(=S)N(c2ccccc2)C1=O)c1cc(Br)c(O)c(Br)c1 (stereo not drawn) | 10.4% | -22.2% | -13.5% | 44.7µM* | 12.6µM* | 10µM*
CN(Cc1ccccc1)Cc1ccccc1OC(=O)N(C)C | -4.5% | 31.9% | 16.0% | 44.7µM* | 6.3% | -13.5%
Cn1cc(C(=O)N2CCCCC2)c2ccccc21 | -4.7% | 11.9% | 24.8% | 36.7% | nt | -3.5%
C=CCn1c(O)c(/C=N/N2CCCCC2c2cccnc2)c(=O)[nH]c1=S (stereo not drawn) | 7.9% | 25.7% | 8.8% | 20.2%[59 µM] | -4.3% | -3.8%
O=CC(Br)P(=O)(N1CCOCC1)N1CCOCC1 (stereo not drawn) | -6.3% | -23.2% | 25.1µM* | nt | -9.6% | -16.3%

Compound activity from PubChem BioAssay.
